In PubChem BioAssay (NCATS) one finds Potency data, which are given here for 39 compounds.

SMILES strings stand for the structures. Inconclusive results are not listed. Entries that show only a call come without a potency. The source made the active and inactive calls. Calls follow the shape of the dose curve; as a rule, active = well fitted inhibition curve with a large enough effect; inconclusive = small, poorly fitted or top-dose-only effect; inactive = flat fitted curve, though single readings scatter.

Chain of Calcium and integrin-binding protein 1 (Homo sapiens) (Q99828 whole entry, looked up): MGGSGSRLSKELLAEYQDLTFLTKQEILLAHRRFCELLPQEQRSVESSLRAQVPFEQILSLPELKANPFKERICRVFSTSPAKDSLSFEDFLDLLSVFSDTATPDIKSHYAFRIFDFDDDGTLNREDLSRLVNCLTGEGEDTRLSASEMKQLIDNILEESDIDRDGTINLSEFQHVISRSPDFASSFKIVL

The target of the test is Calcium and integrin-binding protein 1 (Homo sapiens) (UniProt Q99828). Kind of test: Primary qHTS for Identification of Calcium Integrin Binding Protein 1 (CIB1) Competitor (AID 1508620).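 Also: GST tagged CIB1 binding a fluorescein labelled alphaIIb integrin peptide tracer; top concentration of the series differs between compounds.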 The following applies: CIB1-GST / FITC-alphaIIb peptide fluorescence polarization; series mostly up to 114 µM. Put shortly:
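Fluorescence polarization competition: CIB1-GST (1 uM final) preincubated with compound 15 min at room temperature, then FITC-labeled alphaIIb peptide (100 nM final) added for another 15 min. Polarization read at Ex 480/Em 540.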
Consider `O=C(CCl)Nc1cccc(NC2=NS(=O)(=O)c3ccccc32)c1`, for which the Potency result was “inactive”.
Then `COc1ccncc1C(=O)NC(=O)Nc1ccc(-c2ccccc2)c(C(F)(F)F)c1`, with “inactive”.
With `C=C1CC[C@@H]2[C@](C)(CO)[C@H](O)CC[C@@]2(C)[C@@H]1C/C=C1/C(=O)OCC1O` (some centres undefined), the Potency entry is “inactive”.
Take `Cc1nc(C#Cc2ccnc(Cl)c2)c(C)n1-c1ccc(OC(F)(F)F)cc1`: the Potency result is “inactive”.
Then `Cc1cccc(C#Cc2cc(F)cc(C#N)c2)n1`, with “inactive”; and `O=C(Nc1ccc(CN2CCOCC2)cc1)c1ccc(-c2cccc(Cl)c2)o1`, with “inactive”; and `CCC(CC)Nc1nc(C)c(-c2ccc(OC(F)(F)F)cc2OC)nc1OC`, with “inactive”.
Then `CN(C)CCN(Cc1ccc(-c2ccc(CNCCc3ccccc3)cc2)cc1)C(=O)CCC1CCCC1`, with “inactive”.
Then `C[C@@H](Nc1ncnc2[nH]c(-c3ccc(O)cc3)cc12)c1ccccc1`, with “inactive”; and `O=C(Nc1cc(C(F)(F)F)cc(C(F)(F)F)c1)c1cnc(Cl)nc1C(F)(F)F`, with “inactive”.
Consider `C/C=C(\C)C(=O)OC1C(C)C2(O)C(C=C(CO)CC3(O)C(=O)C(C)=CC32)C2C(C)(C)C12OC(C)=O` (centres undefined), for which the Potency result was “inactive”.
Then `CC[C@H]1OC(=O)[C@H](C)[C@@H](O[C@H]2C[C@@](C)(OC)[C@@H](O)[C@H](C)O2)[C@H](C)[C@@H](O[C@H]2O[C@H](C)C[C@H](N(C)C)[C@H]2O)[C@](C)(O)C[C@@H](C)C(=O)[C@H](C)[C@@H](O)[C@]1(C)O`, with “inactive”; and `O=c1[nH]c2cccc(N3CCN(Cc4ccc(-c5ccccc5)cc4)CC3)c2o1`, with “inactive”; and `C=C[C@](C)(O)CC[C@H]1C(C)=CC(=O)[C@H]2C(C)(C)CCC[C@]12C`, with “inactive”.
As for `CC(C)(C)c1ccc(C(=O)Nc2cc(Cl)c(Br)cc2C(=O)O)cc1`, the Potency result is “inactive”.
Then `Cc1cc(C)nc(SCC(=O)Nc2ncc(Cc3cccc4ccccc34)s2)n1`, with “inactive”; and `Cn1nc(C(C)(C)C)cc1C(=O)N[C@@H](Cc1cccc(Cl)c1)C(=O)NCC#N`, with “inactive”.
To `O=C(Nc1ccccc1)c1ccc(Nc2nnc(-c3ccc(O)cc3)c3ccccc23)cc1` belongs “inactive”; to `C=C1CC[C@@H]2[C@](C)(CO)[C@H](O)CC[C@@]2(C)[C@@H]1CC(=O)C1=CCOC1=O`, “inactive”; to `COC1C(OC(=O)/C=C/C=C/C=C/C=C/C(=O)O)CCC2(CO2)C1C1(C)OC1CC=C(C)C` (centres undefined), “inactive”.
In the case of `CC(C)(C)[C@H](NC(=O)c1ccc(N)c(Cl)c1)C(=O)N1CCC[C@H]1C(=O)N[C@H](C#N)CC(=O)O`, the Potency result was “inactive”.
Then `Cc1c[nH]c2ncnc(N3CCC(CN)(C(=O)Nc4cccc(OC(=O)N(C)C)c4)CC3)c12`, with “inactive”; and `CC(C)Nc1nc(Nc2ccccc2)nc(-c2ccccc2)n1`, with “inactive”; and `COc1cc(C#N)ccc1S(=O)(=O)Nc1ccc2c(c1)cc(C)c(=O)n2C`, with “inactive”.
Then `CC(C)(C)NC(=O)[C@H]1CC[C@H]2[C@@H]3CC[C@H]4NC(=O)CC[C@]4(C)[C@H]3CC[C@]12C`, with “inactive”.
As to `C=C1C(OC2OC(CO)C(O)C(O)C2O)CC2C(C)(C)C(O)CCC2(C)C1CC/C(C)=C\COC(=O)CC(=O)O` (centres undefined), the Potency result was “inactive”.
As to `O=C(O)c1cc(N(Cc2ccc(C3CCCCC3)cc2)C(=O)c2ccc(Oc3ccccc3)cc2)ccc1O`, the Potency entry is “inactive”.
To `COc1ccccc1C(=O)Nc1cccc(NC(=O)c2cccc(C)c2)c1` belongs “inactive”; to `COC1=CC(=O)O/C1=C(/OC)[C@@H]1O[C@H]1c1ccccc1`, “inactive”.
To `O=C(NCc1cccs1)c1cc2nc(-c3ccco3)cc(C(F)(F)Cl)n2n1` belongs “inactive”; to `CC(C)S(=O)(=O)NC[C@H](C)c1ccc(-c2ccc(CCNS(C)(=O)=O)cc2)cc1`, “inactive”.
Take `O=C(c1ccc(OC(F)F)c(C#Cc2ccccn2)c1)N1Cc2cccnc2C1`: the Potency entry is “inactive”.
Consider `CCCCC1CCN(CCCN2C(=O)CCc3ccccc32)CC1`, for which the Potency entry was “inactive”.
For `CCCn1ncc(CN2CCCC(C(=O)c3cccc(OC(C)C)c3)C2)c1C` (centres undefined), the Potency result was “inactive”.
For the compound `C=C1C(=O)OC2C=C(C)CC/C=C(\CO)CC(O)C12` (centres undefined), the Potency result is “inactive”.
As for `COC1CC(=O)C23C(=O)NC(CC(C)C)C2C(C)C(C)=CC3/C=C(\C)CCCC1O` (centres undefined), the Potency result is “inactive”.
For `CC(C)(C)Oc1ccc(OCC2Cc3ccccc3CN2C(=O)c2cccc3ccccc23)cc1` (centres undefined), the Potency entry is “inactive”.
In the case of `O=C1c2ccc(Nc3ccc(F)cc3F)cc2CCc2ccc(OCC(O)CO)cc21` (centres undefined), the Potency result is “inactive”.
`CC(C)CCNc1ncccc1C(=O)N1CCN(Cc2ccccc2)CC1`: the Potency result was “inactive”.
